Data on 39 compounds can be found in PubChem BioAssay (Tox21).

Inconclusive results are not listed. Entries that show only a call come without a potency. The source holds several records for some structures; these can differ, active in one and inactive in another. Calls of active or inactive are those of the source. Unless noted, the call rests on the fitted dose curve; in most records, active means well fitted cell-killing curve with a large enough effect in the repeat runs; inconclusive means weak or mixed curves, or effect the other way; inactive means no such curve, though single readings can be large or run the other way.

The nature of one test: qHTS assay to identify small molecule agonists of the endoplasmic reticulum stress response signaling pathway (AID 1159516; active means well fitted activation curve with a large enough effect in the signal ratio in the repeat runs, not every such curve was filed as active; the % refers to the signal ratio). As to conditions: ESRE-bla HeLa, ER stress beta-lactamase reporter, 5 h; series mostly up to 61 µM; activation: at the top concentration. An outline of the steps: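 Reporter HeLa cells (ESRE-beta-lactamase) underwent 5 hr compound incubation at 37 C and 5% CO2 in quantitative HTS format. Detection followed 2 hr of FRET substrate loading at room temperature.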
Background: Quantitative high-throughput screening tests each substance at several concentrations.
`O=C(O)c1cc(=O)[nH]c(=O)[nH]1`: the “activation” value is -2.11% (inactive).
As to `C1COCCN1`, the Potency entry is “inactive”.
On the same count and under the same terms, next, `c1ccc2ncccc2c1`: “inactive”; `CCC/C=C/C=O`: “inactive”.
On to `NCCS(=O)(=O)O`, for which the “activation” value is -5.88% (inactive).
Regarding `CC(=O)Oc1ccc(C(c2ccc(OC(C)=O)cc2)c2ccccn2)cc1`, the Potency entry was “inactive”.
Same read-out and setting: next, `CN(C)CCCN1c2ccccc2Sc2ccc(Cl)cc21`: “inactive”; `CN1CCOCC1`: “inactive”; `CNC[C@H](O)c1ccc(O)c(O)c1`: “inactive”.
Take `C=C[C@H]1CN2CC[C@H]1C[C@H]2[C@H](O)c1ccnc2ccc(OC)cc12`: the Potency entry is “inactive”.
Regarding `O=C(O)CCCCCCCCCCCC(=O)O`, the “activation” value is -2.08% (inactive).
Regarding `CC1(C)O[C@@H]2C[C@H]3[C@@H]4C[C@H](F)C5=CC(=O)C=C[C@]5(C)[C@@]4(F)[C@@H](O)C[C@]3(C)[C@]2(C(=O)CO)O1`, the Potency entry was “inactive”.
On the same count and under the same terms, next, `CC[C@]12CCCN3CCc4c(n(c5ccccc45)[C@@](O)(C(=O)OC)C1)[C@@H]32`: “inactive”.
On to `COc1ccc(-c2coc3cc(O)cc(O)c3c2=O)cc1`, for which the “activation” value is 10.5% (inactive).
Regarding `CC(=O)[C@H]1CC[C@H]2[C@@H]3CC=C4C[C@@H](O)CC[C@]4(C)[C@H]3CC[C@]12C`, the Potency entry is “inactive”.
As for `O=Cc1ccccc1C=O`, the “activation” value was -4.28% (inactive).
As for `c1ccc2c(c1)[nH]c1ccccc12`, the Potency result was “inactive”.
Still for that read-out and setting: next, `Cc1ccc2c(c1)C(=O)OC2=O`: “inactive”.
`Nc1ccc(N)c(Cl)c1`: the “activation” value was -0.133% (inactive).
As to `CC1(C)OC(=O)NC1=O`, the Potency result is “inactive”.
For the compound `Nc1ccc2c(c1)C(=O)c1ccccc1C2=O`, the “activation” value is -2.86% (inactive).
`CC(=O)OC(C)C`: the Potency entry was “inactive”.
On to `ClC/C=C/CCl`, for which the Potency result was “inactive”.
On the same count and under the same terms, next, `Oc1c(Cl)ccc(Cl)c1Cl`: “inactive”.
As for `CC/C(=C(/CC)c1ccc(O)cc1)c1ccc(O)cc1`, the “activation” value was -4.82% (inactive).
Consider `C=CCNCC=C`, for which the Potency entry is “inactive”.
Consider `CCCN1C=CN(C)C1`, for which the Potency result was “inactive”.
For the compound `Oc1ccc(C(c2ccc(O)cc2)C(Cl)(Cl)Cl)cc1`, the “activation” value is 9.07% (inactive).
As to `CCCOCCO`, the Potency result was “inactive”.
Same read-out and setting: next, `C=CC(C)(O)CCC=C(C)C` (stereo not drawn): “inactive”.
The same measure, in the same setting: next, `[Na+]`: “inactive”; `CCO[Si](CCCNC(N)=O)(OCC)OCC`: “inactive”.
On to `NCCOCCO`, for which the “activation” value is 5.16% (inactive).
On the same count and under the same terms, next, `COC(=O)c1ccc(C)cc1`: 2.66% (inactive).
On to `CC(C)[N+](C)(CCOC(=O)C1c2ccccc2Oc2ccccc21)C(C)C`, for which the Potency entry was “inactive”.
As to `CCCCCCOCCOCCO`, the “activation” value is 0.106% (inactive).
Consider `Cc1ccc(/C(=C\CN2CCCC2)c2ccccn2)cc1`, for which the Potency entry was “inactive”.
Take `COC(=O)C(C)Oc1ccc(Oc2ncc(C(F)(F)F)cc2Cl)cc1` (stereo not drawn): the “activation” value is 0.955% (inactive).

The next test can be described thus: qHTS assay to identify small molecule agonists of the endoplasmic reticulum stress response signaling pathway - cell viability counter screen (AID 1159517; calls by dose curve; further: nearly all actives have a fitted effect of over 50% in size; further: potency means the concentration at half of the fitted maximal effect). As to conditions: ESRE-bla HeLa viability, CellTiter-Glo luminescence, 5 h; series mostly up to 61 µM; activity change, negative = cytotoxicity: at the top concentration. Summed up:
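CellTiter-Glo was added to wells already read for beta-lactamase FRET, and luminescence was recorded 30 min later. Cells: ESRE-bla HeLa, 1,500 per well, compound exposure 5 hr at 37 C.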
Consider `CC1(C)O[C@@H]2C[C@H]3[C@@H]4C[C@H](F)C5=CC(=O)C=C[C@]5(C)[C@@]4(F)[C@@H](O)C[C@]3(C)[C@]2(C(=O)CO)O1`, for which the Potency entry is “inactive”.
On the same count and under the same terms, next, `O=[Se](O)O`: “inactive”; `Cc1ccc2c(c1)C(=O)OC2=O`: “inactive”.
On the same count and under the same terms, next, `ClC/C=C/CCl`: “inactive”; `CC/C(=C(/CC)c1ccc(O)cc1)c1ccc(O)cc1`: 54.9 µM (active) and inactive; `C=CCNCC=C`: “inactive”.
On the same count and under the same terms, next, `CCCN1C=CN(C)C1`: “inactive”; `Oc1ccc(C(c2ccc(O)cc2)C(Cl)(Cl)Cl)cc1`: “inactive”.
With `CCCOCCO`, the Potency result was “inactive”.
As for `C=CC(C)(O)CCC=C(C)C` (stereo not drawn), the “activity change, negative = cytotoxicity” value is 23.7% (inactive).
Take `Cc1ccc(/C(=C\CN2CCCC2)c2ccccn2)cc1`: the Potency entry was “inactive”.

Another test can be described thus: qHTS assay to identify small molecule antagonists of the retinoid-related orphan receptor gamma (ROR-gamma) signaling pathway - cell viability counter screen (AID 1159520). Further: nearly all actives have a fitted effect of over 50% in size. Further: potency means the concentration at half of the fitted maximal effect. As to conditions: Tet-on RORgamma CHO cells viability, ATP luminescence, 16 h; series mostly up to 92.4 µM; activity, negative = cytotoxicity: at the top concentration. An outline of the steps:
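Tet-on ROR gamma CHO cells (1,000/well) were plated 4 hr, given compounds in DMSO for 2 hr at 37 C, then induced with 1 uM final doxycycline for 16 hr. Viability was read as ATP by CellTiter-Glo luminescence after 30 min.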
For `O=C(O)c1cc(=O)[nH]c(=O)[nH]1`, the Potency result was “inactive”.
Take `C1COCCN1`: the Potency result was “inactive”.
The same measure, in the same setting: next, `c1ccc2ncccc2c1`: “inactive”; `CCC/C=C/C=O`: “inactive”; `NCCS(=O)(=O)O`: “inactive”.
The same measure, in the same setting: next, `CC(=O)Oc1ccc(C(c2ccc(OC(C)=O)cc2)c2ccccn2)cc1`: “inactive”.
In the case of `CN(C)CCCN1c2ccccc2Sc2ccc(Cl)cc21`, the Potency entry is “inactive”.
On to `CN1CCOCC1`, for which the Potency result was “inactive”.
On the same count and under the same terms, next, `CNC[C@H](O)c1ccc(O)c(O)c1`: “inactive”; `C=C[C@H]1CN2CC[C@H]1C[C@H]2[C@H](O)c1ccnc2ccc(OC)cc12`: “inactive”.
Consider `O=C(O)CCCCCCCCCCCC(=O)O`, for which the Potency result is “inactive”.
For `CC1(C)O[C@@H]2C[C@H]3[C@@H]4C[C@H](F)C5=CC(=O)C=C[C@]5(C)[C@@]4(F)[C@@H](O)C[C@]3(C)[C@]2(C(=O)CO)O1`, the Potency result is “inactive”.
Turning to `O=[Se](O)O`, the Potency is 54.5 µM (active) and the activity, negative = cytotoxicity is -10.3% [at 19 µM] (inactive).
In the case of `CC[C@]12CCCN3CCc4c(n(c5ccccc45)[C@@](O)(C(=O)OC)C1)[C@@H]32`, the Potency result was “inactive”.
Take `COc1ccc(-c2coc3cc(O)cc(O)c3c2=O)cc1`: the “activity, negative = cytotoxicity” value was -7.45% (inactive).
Consider `CC(=O)[C@H]1CC[C@H]2[C@@H]3CC=C4C[C@@H](O)CC[C@]4(C)[C@H]3CC[C@]12C`, for which the Potency entry was “inactive”.
The same measure, in the same setting: next, `O=Cc1ccccc1C=O`: 7.7 µM (active) and inactive; `c1ccc2c(c1)[nH]c1ccccc12`: “inactive”.
With `Cc1ccc2c(c1)C(=O)OC2=O`, the Potency result is “inactive”.
On the same count and under the same terms, next, `Nc1ccc(N)c(Cl)c1`: “inactive”; `CC1(C)OC(=O)NC1=O`: “inactive”.
In the case of `CC(=O)OC(C)C`, the Potency result was “inactive”.
Consider `ClC/C=C/CCl`, for which the Potency result was “inactive”.
As to `Oc1c(Cl)ccc(Cl)c1Cl`, the Potency entry is “inactive”.
In the case of `CC/C(=C(/CC)c1ccc(O)cc1)c1ccc(O)cc1`, the Potency result is “inactive”.
Regarding `C=CCNCC=C`, the Potency entry is “inactive”.
Same read-out and setting: next, `CCCN1C=CN(C)C1`: “inactive”.
On to `Oc1ccc(C(c2ccc(O)cc2)C(Cl)(Cl)Cl)cc1`, for which the “activity, negative = cytotoxicity” value is -18.5% (inactive).
`CCCOCCO`: the Potency result is “inactive”.
For the compound `C=CC(C)(O)CCC=C(C)C` (stereo not drawn), the Potency entry is “inactive”.
On the same count and under the same terms, next, `[Na+]`: “inactive”; `CCO[Si](CCCNC(N)=O)(OCC)OCC`: “inactive”.
Same read-out and setting: next, `NCCOCCO`: “inactive”; `COC(=O)c1ccc(C)cc1`: “inactive”; `CC(C)[N+](C)(CCOC(=O)C1c2ccccc2Oc2ccccc21)C(C)C`: “inactive”.
On the same count and under the same terms, next, `CCCCCCOCCOCCO`: “inactive”; `Cc1ccc(/C(=C\CN2CCCC2)c2ccccn2)cc1`: “inactive”.
For `COC(=O)C(C)Oc1ccc(Oc2ncc(C(F)(F)F)cc2Cl)cc1` (stereo not drawn), the Potency result was “inactive”.
